From ChEMBL document CHEMBL1157539, “Thousands of chemical starting points for antimalarial lead identification” (Nature, 2010)

System: Plasmodium falciparum
Test: GSK_TCMDC: Inhibition of Plasmodium falciparum Dd2 in whole red blood cells, using parasite LDH activity as an index of growth. Test compounds present at 2uM
Format: functional

| SMILES | Inhibition [%] |
| --- | --- |
| Oc1cc(NCc2ccccc2NCc2ccc(Cl)c(Cl)c2)nc2ccccc12 | 98 |
| COc1cc(NC(=O)c2sc(-c3ccc(Cl)cc3)cc2NC(=O)N2CCCC2)ccc1OCCN1CCCC1 | 61 |
| O=C(Nc1ccc(CCNCCCc2ccccc2)cc1)Nc1ccc(Cl)c(Cl)c1 | 99 |
| CC(O)C1CCCCN1C(=O)c1cccc(-c2cccc(-c3nc4ccccc4[nH]3)c2)c1 (stereo not given) | 76 |
| COc1nc2c(CCN3CCC(NCc4ccc5c(n4)NC(=O)CO5)CC3)c(Cl)cnc2cc1F.Cl | 40 |
| CCN(CC)CCN(Cc1ccc(-c2ccc(C(F)(F)F)cc2)cc1)C(=O)Cn1c(CCc2cccc(F)c2F)nc(=O)c2cc(F)c(F)cc21.O=C(O)C(O)C(O)C(=O)O | 56 |
| CN(c1ccc(NC(=O)c2cccc(F)c2)cc1)C1CCCN(Cc2cccc(O)c2)C1.O=C(O)C(F)(F)F (stereo not given) | 2 |
| COc1ccc(CN(C)CCCc2ccc(NC(=O)c3cccc4c(=O)c5cccc(F)c5[nH]c34)cc2)cc1OC | 94 |
| Cc1nnc2c(NC(=O)NC3CCCC3)cc3cc(-c4ccc(CN(C)C)cc4)ccc3n12 | 37 |
| CC1CCC(C[C@@H](C(=O)N[C@@H](CCC(=O)N2CCCCC2)C(=O)Nc2nccs2)[C@H](C(C)C)N(O)C=O)CC1 (stereo not given in full) | 70 |
| Cn1c(NC2CCN(CC3CCN(C(=O)/C=C/c4ccc(Cl)c(Cl)c4)CC3)CC2)nc2ccccc21 | 100 |
| Cc1nc2c(s1)c(=O)cc(CCc1cccc(F)c1F)n2CC(=O)N(Cc1ccc(-c2ccc(C(F)(F)F)cc2)cc1)C1CCN(C(C)C)CC1.O=C(O)C(O)C(O)C(=O)O | 82 |
| O=C(Nc1ccccc1-c1nc2ccccc2s1)C(Cl)(Cl)Cl | 99 |
| COc1cccc(CNC[C@@H](O)[C@H](Cc2ccccc2)NC(=O)c2cc3c4c(c2)c(C(C)C)cn4CCS(=O)(=O)N3C)c1.O=CO | 98 |
| COc1ccc(NC2=C(c3ccccc3)C(=O)c3ccccc32)cn1 | 84 |
| CC(Nc1ccnc2cc(Cl)ccc12)c1ccc(S(N)(=O)=O)cc1 (stereo not given) | 21 |
| N=C1NC(c2ccccc2)(c2ccccc2)C(=O)N1CC=Cc1ccccc1.O=C(O)C(F)(F)F | 70 |
| Cc1nc2ccc3ccc(CNc4ccc(C(=O)N[C@@H](CCC(=O)O)C(=O)N[C@@H](Cc5cccs5)C(=O)O)c(F)c4)cc3c2c(=O)[nH]1 | 96 |
| COc1cc(C(=O)NC2CC(C)(C)NC(C)(C)C2)ccc1-c1cc2cc(Cl)c(Cl)cc2[nH]1.O=C(O)C(F)(F)F | 31 |
| O=C(Nc1ccc(C(=O)N2CCN(CCN3CCN(c4cccc(C(F)(F)F)c4)CC3)CC2)cc1)c1ccc(OC(F)(F)F)cc1 | 25 |

| SMILES | Inhibition [%] |
| --- | --- |
| Oc1ccccc1CN(CCCN(Cc1ccccn1)Cc1ccccc1O)Cc1ccccn1 | 92 |
| Cc1ccc(F)c(OCC2CCN(c3ccc(C(=O)NC4CC4)cn3)CC2)c1 | 95 |
| Cl.Nc1cccc(C=CC(=O)N=c2cc[nH]c3ccccc23)c1 | 60 |
| CC(Cc1ccc(NC(=O)COc2ccc(CC(C)NCCc3cccc(Cl)c3)cc2)cc1)NCCc1cccc(Cl)c1 (stereo not given) | 98 |
| CCNc1cc(C(=O)N[C@@H](Cc2ccccc2)[C@H](O)CNC2(CC)CC2)cc(N2CCCCS2(=O)=O)c1.Cl | 94 |
| O=C(Nc1ccccc1)Nc1cccc(-c2cccc(-c3nc4cc(F)ccc4[nH]3)c2)c1 | 41 |
| COc1c(CCNCCCCNCCc2cc(Cl)c3ccccc3c2OC)cc(Cl)c2ccccc12.CS(=O)(=O)O | 100 |
| c1ccc(Oc2ccc(Nc3ccnc4cc(-c5csc(CNCCN6CCOCC6)n5)ccc34)cc2)cc1 | 99 |
| Cc1cc(Nc2ccc(O)cc2)nc2cc(O)ccc12.Cl | 9 |
| Cc1c[nH]c(CCNC(=O)c2cc(-c3ccc(Cl)cc3)cs2)n1 | 7 |
| CCN(CC)CCN(Cc1ccc(-c2ccc(C(F)(F)F)cc2)cc1)C(=O)Cn1c(CCc2cccc(F)c2F)nc(=O)c2ccc(F)cc21.O=C(O)C(O)C(O)C(=O)O | 41 |
| Cc1cc(NC(=O)c2ccc(S(=O)(=O)N(Cc3ccccc3)C(C)C)cc2)no1 | 67 |
| O=C(Nc1ccc(-c2nc3ccccc3[nH]2)cc1)c1cccc(S(=O)(=O)N2CCOCC2)c1 | 43 |
| C#CCN(Cc1cc2c(=O)[nH]c(N)nc2cc1C)c1ccc(C(=O)N[C@@H](CCC(=O)O)C(=O)O)cc1 | 74 |
| COc1cccc2cc(C(=O)N[C@@H](CC(C)C)C(=O)N[C@H](C=NN3CCOC3=O)Cc3ccccc3)oc12 | 70 |
| Br.N=C1N=C(N)NC2(CCCCC2)N1OCCCOc1cccc2ccccc12 | 96 |
| Cc1nc(-c2cccc(Nc3ccnc4cc(-c5nccs5)ccc34)c2)no1.Cl | 90 |
| CCn1cc(C=C2Oc3c(ccc(O)c3CN3CCCCC3)C2=O)c2cc(OC)ccc21 | 99 |
| O=C(NC1CCCC1)c1ccc(N2CCC(NCc3cc4cc(Cl)ccc4[nH]3)CC2)cc1 | 0 |
| Br.CC1(C)NC(N)=NC(=N)N1OCCCCOc1ccccc1 | 95 |
